{
  "source": "the OligoGym collection",
  "data": [
    {"molecular_target": "ASCC1", "experiment": "pooled miR-30 sensor sort-seq; sequence = guide strand", "conditions": "shRNA", "values": [
      {"sequence": "TCTTGGACTGGATTCTTCCTGT", "sensor-assay potency score (higher = more potent)": 0.362},
      {"sequence": "TCCATTTCTATTTTCTTCCTAG", "sensor-assay potency score (higher = more potent)": -0.685},
      {"sequence": "TTCTTCATGTTGATAGGTCTGT", "sensor-assay potency score (higher = more potent)": 1.07},
      {"sequence": "TTTCACACTATTCCACTCTTTC", "sensor-assay potency score (higher = more potent)": -0.561},
      {"sequence": "AATTACACCATTTCGATGCTGG", "sensor-assay potency score (higher = more potent)": 0.516},
      {"sequence": "TAGACCGGAATCCTTGTGGGGT", "sensor-assay potency score (higher = more potent)": -0.676},
      {"sequence": "TAGAAGTTCTCAAACAACTTTA", "sensor-assay potency score (higher = more potent)": -0.0661},
      {"sequence": "TTGGACTGGATTCTTCCTGTAA", "sensor-assay potency score (higher = more potent)": -0.381},
      {"sequence": "TAGCATCTCACATGTCTGCTGG", "sensor-assay potency score (higher = more potent)": 0.184},
      {"sequence": "TATGCTTATAGAGCAAGCTGGG", "sensor-assay potency score (higher = more potent)": -1},
      {"sequence": "TCAACTAATTCTTGTAGCCTGT", "sensor-assay potency score (higher = more potent)": -0.154},
      {"sequence": "TCTCTTTCCAACTATATGCTTA", "sensor-assay potency score (higher = more potent)": -0.403}
    ]},
    {"molecular_target": "ASCL1", "experiment": "pooled miR-30 sensor sort-seq; sequence = guide strand", "conditions": "shRNA", "values": [
      {"sequence": "TTGGAGTGCAAAGATACTGTTC", "sensor-assay potency score (higher = more potent)": 0.084},
      {"sequence": "TTTGAGTTTGGACAGTAGCTGC", "sensor-assay potency score (higher = more potent)": -0.582},
      {"sequence": "TTGGGCGCTGACTTGTGACCGC", "sensor-assay potency score (higher = more potent)": -0.646},
      {"sequence": "TTTGCAGCGCATCAGTTCGGGC", "sensor-assay potency score (higher = more potent)": -1.5},
      {"sequence": "TAAGTTTGTAATAAAACAGTAA", "sensor-assay potency score (higher = more potent)": -0.00305},
      {"sequence": "TTGAACAGTATTTAATAACATC", "sensor-assay potency score (higher = more potent)": -1.14},
      {"sequence": "ATGCTCGTCCAGCAGCTGCTGC", "sensor-assay potency score (higher = more potent)": -1.67},
      {"sequence": "TAATACATTAACAACATTTCTA", "sensor-assay potency score (higher = more potent)": 0.433}
    ]}
  ]
}
